Screens: PubChem, National Center for Advancing Translational Sciences (NCATS)
Sm TGR inh: qHTS Assay for the Inhibitors of Schistosoma Mansoni Peroxiredoxins; Potency, µM (doses to about 114 µM), for the others: at the highest dose activity change, negative = inhibition, actives largely listed as inhibitors; purified TGR, DTNB reduction, TNB absorbance 405 nm; actives 3% (n = 360,000); Schistosoma mansoni thioredoxin glutathione reductase (TGR), Q962Y6; further: nearly all actives have a fitted effect of over 60% in size
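First, TGR (20 nM dispensed) and NADPH were mixed with compound. Second, a 15 min room-temperature incubation followed. Third, further NADPH and then DTNB were added to start the reaction. Finally, TNB absorbance was monitored kinetically.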
TbPYK inhibitor: qHTS of Trypanosoma Brucei Inhibitors; pyruvate kinase (Trypanosoma brucei), Q57TT1; TbPYK enzyme, Kinase-Glo Plus ATP luminescence, 45 min; Potency, µM (titrated, usually from 76.8 µM), without a hit: at the highest dose activity, negative = inhibition, usual class: inhibitors; actives 0.12% (n = 410,000); AID 624173, 2012; further: nearly all actives have a fitted effect of over 50% in size
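In this concentration-response screen, enzyme-free wells defined baseline while DMSO plates tracked drift. Each reaction combined TbPYK, substrate, compound and 130 uM ADP for 45 min at room temperature. Kinase-Glo Plus luminescence gave the signal.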
RE007 growth inh: qHTS Assay for Inhibitors of the HIV-1 protein Vpr; actives 0.21% (n = 360,000); Potency, µM (highest dose often 92.2 µM), without a hit: at the highest dose activity change, negative = less growth, usual class: inhibitors; S. pombe RE007 Vpr strain, BacTiter-Glo ATP luminescence, 24 h; active means well fitted falling curve with a large enough effect; inconclusive means small, poorly fitted or top-dose-only effect; inactive means no such curve, though single readings can be large or run the other way; further: nearly all actives have a fitted effect of over 50% in size
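Fission yeast RE007 carrying one integrated HIV-1 vpr copy, seeded at OD 0.01 in PMG+AL medium with 23 nL pinned compound. Grown 24 h at 30 degrees; viability read by BacTiter-Glo luminescence after 5 min.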
LmPK inh: qHTS Assay for Inhibitors of Leishmania Mexicana Pyruvate Kinase (LmPK); actives 0.37% (n = 290,000); Potency, µM (highest dose often 57.5 µM), for the others: top-dose activity change, negative = inhibition, usual class: inhibitors; purified LmPK, Kinase-Glo ATP luminescence, 1 h; AID 1721, 2009; Q27686
Target sequence (Q27686 whole entry, looked up): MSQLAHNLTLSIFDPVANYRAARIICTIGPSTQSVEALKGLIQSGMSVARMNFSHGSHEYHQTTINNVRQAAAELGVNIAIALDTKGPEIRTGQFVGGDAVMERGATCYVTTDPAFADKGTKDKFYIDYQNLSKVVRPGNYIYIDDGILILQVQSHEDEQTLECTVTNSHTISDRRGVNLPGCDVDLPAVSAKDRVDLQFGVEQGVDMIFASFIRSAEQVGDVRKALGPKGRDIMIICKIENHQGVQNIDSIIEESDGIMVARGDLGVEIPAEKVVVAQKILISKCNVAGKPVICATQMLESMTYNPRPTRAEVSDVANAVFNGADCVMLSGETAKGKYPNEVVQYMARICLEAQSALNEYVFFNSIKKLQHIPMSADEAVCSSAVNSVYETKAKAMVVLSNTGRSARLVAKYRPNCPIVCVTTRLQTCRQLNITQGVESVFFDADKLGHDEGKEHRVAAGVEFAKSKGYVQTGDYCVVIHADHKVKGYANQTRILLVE
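Pyruvate kinase activity monitored as ATP production (luciferase luminescence). Conditions: 0.1 nM enzyme, 0.5 mM PEP, 0.1 mM ADP, 1 h, RT; normalized against uninhibited and no-enzyme wells.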
Numbers without * were called inactive; ? = inconclusive; / = no result shown. The list is not random: actives were taken first. Their share in the collection is about 3%. Unless noted, the call rests on the fitted dose curve; in most records, active means well fitted curve in the direction sought with a large enough effect; inconclusive means small, poorly fitted or top-dose-only effect, or another doubt; inactive means no such curve, though single readings can be large; an effect the other way counts as inactive or inconclusive. On the % scale 0 is the no-effect control and ±100 the full control effect; potency means the concentration at half of the fitted maximal effect.

SMILES	Sm TGR inh	TbPYK inhibitor	RE007 growth inh	LmPK inh
O=C(NC(=S)NC1CCCCC1)c1ccc(F)cc1	28.2µM*	3.6%	?	-0.9%
CC(=O)c1ccc(S(=O)(=O)N2Cc3ccccc3CC2C(=O)O)cc1 (stereo not drawn)	11.2µM*	-3.3%	29.4%	6.1%
COc1ccc(C#Cc2c(-c3ccccc3)n(C)c3ccccc23)cc1	/	1.9%	8.5%	/
Cc1ncc(CN2CCCC(C(=O)Nc3ccc(-c4ccco4)cc3)C2)n1C (stereo not drawn)	4.2%	-12.5%	-4.2%	-7.7%
COC(=O)c1ccc(NC(=O)c2cc(S(=O)(=O)N3CCc4ccccc43)cn2C)cc1	-19.2%	-0.9%	/	/
CCN(CC(=O)Nc1ccc(NC(C)=O)cc1)C(=O)/C=C/c1ccc(C)o1	44.7µM*	3.4%	1.6%	/
Cc1nn(-c2ccccc2)c(OC(=O)c2ccccc2Br)c1S(=O)(=O)c1ccccc1	-14.5%	8.9%	/	/
CCn1c(O)c(N=NC(=O)CNC(=O)c2ccco2)c2ccccc21	1.4%	3.8%	-10.0%	-3.1%
CCN(C(=O)c1coc(=O)c(Br)c1)c1ccc2c(c1)OCO2	44.7µM*	?	-13.3%	-0.7%
O=C(c1cnccn1)N1CCC2(CCN(Cc3ccccc3)CC2)CC1	/	2.0%	/	/
COc1ccc(NC(=O)C(NC(=O)/C=C\c2ccc3c(c2)OCO3)c2ccccc2)cc1 (stereo not drawn)	1.5%	9.3%	/	/
CCOC(=O)C1(Cc2cccc(OC)c2)CCCN(C(=O)c2ccc(OC)o2)C1 (stereo not drawn)	50.1µM*	-0.7%	-10.7%	-4.6%
COc1ccc(N(CC(=O)NCCSCc2ccco2)S(=O)(=O)c2ccccc2)cc1OC	-7.4%	-0.9%	3.1%	-16.3%
O=C1c2ccccc2C(=O)N1CCCCN(C(=O)c1ccco1)c1ccc(Cl)cc1	0.0%	3.2%	7.7%	-4.1%
Cn1c(N)c(C(=O)COC(=O)c2cc(-c3ccco3)nc3ccccc23)c(=O)n(C)c1=O	8.91µM*	-0.1%	-15.6%	0.3%
CC(C)(C)OC(=O)c1c(N)n(Cc2ccco2)c2nc3ccccc3nc12	28.2µM*	-7.1%	2.3%	7.3%
COC(=O)C1=C(C)N(CC2CCCO2)C(=O)/C1=C\c1ccc(O)cc1 (stereo not drawn)	50.1µM*	2.9%	-8.6%	0.3%
COC(=O)[C@H](C)NC(=O)Nc1ccc(S(N)(=O)=O)cc1	-5.9%	-9.4%	0.0%	-3.2%
CCOC(=O)/C=C/C(=O)Nc1ccccc1-c1ccccc1NC(=O)/C=C/C(=O)OCC	12.6µM*	-12.1%	-21.3%	-0.3%
COC(=O)c1ccc(C(=O)OC)c(NC(=O)c2c(-c3ccccc3)c(-c3ccccc3)nn(C)c2=O)c1	4.3%	-0.8%	/	/
CCCC(=O)Nc1ccc(S(=O)(=O)Nc2nccs2)cc1	/	2.7%	4.7%	/
O=C(Nc1nc2ccc(F)cc2s1)c1ccccn1	-7.2%	?	14.1µM*	17.8µM*
O=C(Nc1nc2ccc(F)cc2s1)C1=COCCO1	-4.8%	?	?	/
COc1cc(NC(=S)N(C)C)c(OC)cc1Cl	15.6%	7.8%	5.7%	2.8%
O=C1NC(=S)NC(=O)C1=Cc1ccc(Br)s1	20µM*	?	1.5%	11.4%
CCc1ccccc1NC(=O)Cn1cc(S(=O)(=O)N2CCCC2)c(S(=O)(=O)N2CCCC2)c1	-7.4%	-3.5%	/	/
CCOc1ccccc1NC(=O)C1CCCN1S(=O)(=O)c1ccc2nc(-c3ccccc3)[nH]c2c1 (stereo not drawn)	5.5%	-1.9%	/	/
COC(=O)N1C(=O)[C@](c2ccc(OC)cc2)(C(C)C)N1C(=O)OC	44.7µM*	0.8%	-9.2%	-3.9%
